Molecules are shown by their SMILES. The whole screen tested about 320,000 compounds, of which about 1,400 (0.44%) were called active. This is one part of a sample in which actives are shown more often than they occur. Values without a mark were called inactive.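 Rule for the calls: active = percent inhibition above a per-plate cutoff, the plate mean of test compounds plus 3 SD (cut at about 30% in these data); inactive = the rest.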

For this experiment, the target named is Female germline-specific tumor suppressor gld-1 (Caenorhabditis elegans) (UniProt Q17339). The experiment is described as follows: small molecules blocking C. elegans GLD-1 RNA recognition – biochemical, fluorescence polarization, primary screen (AID 2280).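 Note: 0% = DMSO wells with GLD-1 and probe and 100% = wells lacking GLD-1.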 The conditions noted are these: purified GLD-1 + fluorescein TGE RNA, at 5.96 µM, hits give high values.
Sequence of Female germline-specific tumor suppressor gld-1 (Caenorhabditis elegans) (Q17339 whole entry, looked up): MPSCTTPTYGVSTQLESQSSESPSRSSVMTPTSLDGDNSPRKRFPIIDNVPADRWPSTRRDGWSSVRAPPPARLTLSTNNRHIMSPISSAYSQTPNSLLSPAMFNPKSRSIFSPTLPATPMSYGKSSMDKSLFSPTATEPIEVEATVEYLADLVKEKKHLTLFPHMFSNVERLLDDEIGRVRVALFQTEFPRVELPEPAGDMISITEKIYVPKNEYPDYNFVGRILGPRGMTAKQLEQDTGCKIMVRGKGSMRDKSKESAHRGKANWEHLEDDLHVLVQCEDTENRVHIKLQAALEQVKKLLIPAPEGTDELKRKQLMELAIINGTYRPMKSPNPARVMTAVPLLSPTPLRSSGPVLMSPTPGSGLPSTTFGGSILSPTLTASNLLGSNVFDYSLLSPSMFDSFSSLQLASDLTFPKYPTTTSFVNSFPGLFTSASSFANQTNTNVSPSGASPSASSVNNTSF
A word on the inhibition: it is the drop in the measured response relative to a control, in per cent. On to `C[C@H](NC(=O)c1nc[nH]c1C(=O)N[C@@H](C)C(=O)OC(C)(C)C)C(=O)OC(C)(C)C`, for which the inhibition was 0.74%. For `CCOC(=O)c1cnc(SC)nc1Sc1ccc(Cl)cc1Cl`, the inhibition was 6.36%. Turning to `COc1ccccc1CNS(=O)(=O)CC12CCC(CC1=O)C2(C)C` (centres undefined), the inhibition was -1.89%. Next, `CCOc1cc(/C=C2/C(=N)N3OC(C)=CC3=NC2=O)ccc1OC`: -3.88%; `CC(C)(C)CN1CCNC(=O)C1CC(=O)NC1Cc2ccccc2C1` (centres undefined): 8.53%; `Cc1ccc(/C=C(\C#N)C(=O)Nc2cccc3ncccc23)o1`: 59.6% (active).

Regarding `CCCCn1ccnc1C(=O)c1cccc(S(=O)(=O)N2c3ccccc3CC2C)c1` (centres undefined), the inhibition was 0.24%. Take `CCOC(=O)C(C)n1cnc2c(nnn2-c2ccc(F)cc2)c1=O` (centres undefined): the inhibition is 2.21%. Next, `O=C(NCc1cccs1)C(=O)NCC1OCCCN1S(=O)(=O)c1ccc(F)cc1` (centres undefined): 1.56%. Regarding `CSc1c(SCc2ccccc2)cnn(Cc2ccccc2)c1=O`, the inhibition is 140% (active). The figure for `Cc1ccc(C2(C)NC(=O)N(CC(=O)N3CC(=O)Nc4ccccc43)C2=O)cc1` (centres undefined) is -0.04%; for `COC(=O)c1sc(-c2ccc(C(C)(C)C)cc2)cc1NC(=O)/C=C/C(=O)O` it is -0.27%.

Consider `C1=C(N2CCOCC2)/C(=C/c2nc3ccccc3[nH]2)CC1`, for which the inhibition was 72.7% (active).

In the case of `COc1ccc(C2=CC(c3cccc(OC)c3)n3nnnc3N2)cc1` (centres undefined), the inhibition is 14.6%. Next, `COc1cccc(Nc2ncccc2C(=O)O)c1`: 3.26%. `CC/C(=N/Nc1ccccc1)c1cnnc(SC)n1`: the inhibition is 2.17%.

With `CN(C(=O)COC(=O)c1cc(-c2ccco2)nc2ccccc12)C1CCS(=O)(=O)C1` (centres undefined), the inhibition was 24.7%. `COC(=O)c1sc(NC(=S)NC(=O)c2ccc(C)cc2)nc1C`: the inhibition is 60.9% (active).

For `CC1CCCCC1NC(=O)COC(=O)Cc1ccc(Cl)cc1` (centres undefined), the inhibition was 0.1%.

Consider `CC(=O)Nc1nc2ccccc2n1Cc1ccc(C)cc1`, for which the inhibition is 0.42%. Next, `O=C(OCC1O[C@@H](OC(=O)c2cc(O)c(O)c(O)c2)[C@@H](OC(=O)c2cc(O)c(O)c(O)c2)[C@@H](OC(=O)c2cc(O)c(O)c(O)c2)[C@@H]1OC(=O)c1cc(O)c(O)c(O)c1)c1cc(O)c(O)c(O)c1` (some centres undefined): 34.6% (active). On to `CC1OC2C(OC1C)N(S(C)(=O)=O)CCN2S(C)(=O)=O` (centres undefined), for which the inhibition was 3.56%. The figure for `N#CCCN(C(=O)COC(=O)c1ccc2c(c1)OCCO2)c1ccccc1` is 0.3%; for `Cc1ccc(C(=O)NC(=S)Nc2ccccc2C)cc1` it is -1.38%; for `Cc1ccccc1Nc1nc(N)nc(CSc2nnc3ccccn23)n1` it is 35.3% (active). The figure for `CN(C)/C=C(/C(=O)c1ccc(F)cc1)S(=O)(=O)c1ccc(F)cc1` is 3.44%; for `COc1cc(OC)cc(-c2c(C#Cc3ccsc3)c3cc(-c4ccc(OC)cc4F)ccc3n2C)c1` it is -36.1%. In the case of `O=C(c1cnccn1)N1CCN(S(=O)(=O)c2cccc(Cl)c2)CC1`, the inhibition is 3.23%.

For `C/C(=N\NC(=O)c1ccoc1C)c1ccccc1O`, the inhibition is 2.44%. As for `CNS(=O)(=O)c1ccc(NC(=O)C2CC(=O)N(c3ccc(Cl)cc3)C2)cc1` (centres undefined), the inhibition was 1.34%.

On to `Cc1cc(C)c(S(=O)(=O)c2cc(F)ccc2C)c(=O)[nH]1`, for which the inhibition was -0.88%. Take `COc1ccc2c(CC(=O)N3CCc4cc(OC)c(OC)cc4C3)coc2c1`: the inhibition is 5.21%. Turning to `CC(C(=O)NCC1CCCCC1)N(C)Cc1cccc(Cl)c1` (centres undefined), the inhibition was 4.56%. Next, `CC(=O)N/C(=N/c1nc(C)cc(C)n1)Nc1ccc(F)cc1F`: -1.91%; `CC(C)(C)OC(=O)NCCCC1=CC2=CC(=O)C(C)(OC(=O)c3ccco3)C(=O)C2=CO1` (centres undefined): 86.5% (active). As for `CSCCC(NS(=O)(=O)c1ccc2c(c1)oc(=O)n2C)C(=O)NCc1ccccc1` (centres undefined), the inhibition was 4.5%. For `COC/C=C/C1=CC2=CC(=O)C(C)(OC(=O)CCC(=O)OC)C(=O)C2=CO1` (centres undefined), the inhibition was 46.7% (active). Turning to `COc1ccc(CCN2C(=O)CC(N3CCC(C(N)=O)CC3)C2=O)cc1OC` (centres undefined), the inhibition is 1.78%. The figure for `Oc1ccc(-c2onc3ccc(Cl)cc23)cc1` is 8.29%; for `CSc1ccc(S(=O)(=O)N2CCC(C(=O)NCc3ccncc3)CC2)cc1` it is -3.16%. As for `FC(F)(F)c1cccc(Nc2ncnc3ccccc23)c1`, the inhibition was 8.73%. The figure for `CC(C)OC(=O)CN1C(=O)C(=O)c2ccccc21` is -0.34%. For the compound `COc1ccc(Cl)cc1NC(=O)C(C)N1CCc2ccccc21` (centres undefined), the inhibition is -0.08%. For `COC(=O)C1CCN(C(=O)c2cc(=O)[nH]c3ccccc23)CC1`, the inhibition is 4.47%. The figure for `COC(=O)C1=C(NC(=O)C(C)(C)C)CCS1` is 5.48%; for `O=[N+]([O-])/C=C/c1ccc2c(ccn2Cc2ccccc2)c1` it is 7.04%; for `O=c1[nH]cccc1-c1nc2ccccc2n1Cc1ccc(Cl)cc1` it is 45% (active). For the compound `COc1ccc(-c2nc(CS(=O)CC(=O)NCc3ccccc3)c(C)o2)cc1OC` (centres undefined), the inhibition is -5.15%. Consider `CNC(=O)c1cccc2nc3ccccc3nc12`, for which the inhibition was 3%. Take `C[C@@H]1CC[C@@]2(OC1)O[C@H]1C[C@H]3[C@@H]4CC=C5C[C@@H](O)[C@H](O)C[C@]5(C)C4CC[C@]3(C)[C@H]1[C@@H]2C` (some centres undefined): the inhibition was -7.94%. In the case of `COc1ccc(NC(=O)CN(C)C(=O)c2cc(-c3ccc(C)o3)nc3ccccc23)cc1`, the inhibition was 1.85%. On to `Cc1ccc(S(=O)(=O)c2c[nH]c3ccc(Cl)cc3c2=O)cc1`, for which the inhibition is 1.43%.

Take `NC(=O)c1ccc(-c2csnn2)cc1`: the inhibition was -0.25%.

As for `CN(C)c1ccc(Nc2c3c4c(cccc4n(C)c2=O)C(=O)c2ccccc2-3)cc1`, the inhibition is 53.9% (active). Take `Cc1cc2ccccc2n1CCC(=O)O`: the inhibition was 50.2% (active). `COc1ccccc1C(=O)N(C1=NC(C)CS1)c1ccc(Cl)cc1` (centres undefined): the inhibition is 5.47%. As for `CCN(CC(=O)Nc1ccccc1OC)C(=O)CC1CC2CCC1C2` (centres undefined), the inhibition was -0.14%. Next, `Cc1ccc(NC(=S)NC(=O)c2ccc(-c3ccccc3)cc2)cc1`: -3.26%; `COc1ccc(NC(=O)C(C)SCc2ccccc2)cc1` (centres undefined): 4.3%.

Values taken from PubChem BioAssay AID2280 (The Scripps Research Institute Molecular Screening Center, 2010).
